Source: PubChem BioAssay (NCATS)
A number with no mark means an inactive call. Calls follow the shape of the dose curve; as a rule, active = well fitted curve in the direction sought with a large enough effect; inconclusive = small, poorly fitted or top-dose-only effect, or another doubt; inactive = no such curve, though single readings can be large or run the other way.

Target: Alpha-galactosidase (Coffea arabica) (UniProt Q42656)
Test: Counterscreen for Glucocerebrosidase Inhibitors: qHTS Assay for Coffee Bean alpha-Galactosidase at pH 4.5 (AID 957)
Settings: purified coffee bean alpha-galactosidase, fluorogenic substrate; series mostly up to 76.9 µM; activity change, negative = inhibition: at the top concentration
Source text: NIH Chemical Genomics Center [NCGC]
NIH Molecular Libraries Screening Centers Network [MLSCN]
PI Name: Zheng, Wei [NIH]
Alpha-galactosidase is a homodimeric glycoprotein that hydrolyzes the terminal alpha-galactosyl moieties from glycolipids and glycoproteins. Deficiency of this enzyme results in Fabry Disease with progressive accumulation of globotriaosylceramide and other glycosphingolipids in vascular endothelial cells that causes renal failure, myocardial infarction and stroke, and premature death in patients. It has reported that the improper folding and trafficking of alpha-galactosidase resulted from the genetic mutations may account for a significant numbers of Fabry patients. […] We optimized this coffee bean alpha-galactosidase assay in 1536-well plate format as a counter-screen assay for identifying the selective small molecule inhibitors of other lysosomal enzymes.
NCGC Assay Protocol Summary:
This is a fluorogenic enzyme assay with 4-Methylumbelliferyl alpha-D-galactopyranoside as the substrate and green coffee bean […] (from Sigma-Aldrich) as the enzyme preparation. Upon the hydrolysis of this fluorogenic substrate, the resulting product, […]. 4-Methyllumbelliferone, can be excited at 365 nm and emits at 440 nm which can be detected by a standard fluorescence plate reader. Data were normalized to the controls for basal activity (without enzyme) and 100% activity (with enzyme). In the AC50 values were determined from concentration-response data modeled with the standard Hill equation.
Assay buffer: 50 mM citric acid, 0.005% Tween-20, pH 4.5. (pH 5.9 is an optimal condition for this enzyme assay. This assay in pH 4.5 is used for comparison the inhibitor activities with the human alpha-galactosidase assay)
1536-well assay protocol for the coffee bean alpha-galactosidase:
(1) Add 2 ul/well of enzyme (2 nM final)
(2) Add 23 nL compounds in DMSO solution. The final titration was 0.7 nM to 77 uM.
(3) Add 1 ul of substrate (80 uM final)
(4) Incubate at room temperature for 20 min.
(5) Add 2 ul stop solution (1M NaOH and 1M Glycine mixture, pH 10)
(6) Detect the assay plate in a ViewLux plate reader (PerkinElmer) with Ex=365 nm and Em=440nm.
Keywords: Alpha-galactosidase, Fabry Disease, pharmacological chaperone, chaperone therapy, high throughput screening, alpha-galactosidase inhibitor, MLSMR, MLSCN, NIH Roadmap, qHTS and NCGC

Alpha-galactosidase (Coffea arabica), sequence (Q42656 whole entry, looked up): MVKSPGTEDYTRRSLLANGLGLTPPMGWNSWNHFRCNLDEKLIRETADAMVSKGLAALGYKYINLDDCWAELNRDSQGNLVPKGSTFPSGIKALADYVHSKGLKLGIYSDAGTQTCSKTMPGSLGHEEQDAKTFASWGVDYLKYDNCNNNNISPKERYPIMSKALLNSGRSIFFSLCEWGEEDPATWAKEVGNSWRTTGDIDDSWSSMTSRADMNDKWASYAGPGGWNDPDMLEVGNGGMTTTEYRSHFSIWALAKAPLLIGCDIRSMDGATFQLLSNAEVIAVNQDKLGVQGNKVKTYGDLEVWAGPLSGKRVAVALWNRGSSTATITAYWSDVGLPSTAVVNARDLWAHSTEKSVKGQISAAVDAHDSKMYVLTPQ

Going from `Cc1ccc(O)c(N=Nc2ccccc2)n1` to `C[C@@H](NC(=O)/C(C#N)=C/c1ccc(O)c(O)c1)c1ccccc1`, the “activity change, negative = inhibition” value rises from -3.83% to -3.32%.

First: CC(C)Cc1ccc([C@H](C)C(=O)O)cc1
Second: COc1cc(CC(=O)O)ccc1O
The “activity change, negative = inhibition” value of the first is higher: -1.02% for the first, -3.98% for the second.

Going from `C[C@H](N)Cc1c[nH]c2ccc(O)cc12` to `C[C@H](N)Cc1c[nH]c2ccc(OCc3cccs3)cc12`, the “activity change, negative = inhibition” value rises from -4.33% to 2.29%.

Going from `Nc1nc2[nH]c(=O)cnc2c(=O)[nH]1` to `N[C@H](C(=O)O)c1cc(=O)[nH]o1`, the “activity change, negative = inhibition” value falls from -0.308% to -2.32%.

Compared with `CCCC1O[C@@H]2C[C@H]3[C@@H]4CCC5=CC(=O)C=C[C@]5(C)[C@H]4[C@@H](O)C[C@]3(C)[C@]2(C(=O)CO)O1` (stereo not given in full), `NC(=O)c1ncn([C@@H]2O[C@H](CO)[C@@H](O)[C@H]2O)n1` is higher in “activity change, negative = inhibition” value: -2.67% for the first, -0.672% for the second.

Compared with `Cc1cc2c(cc1Cl)N(C(=O)Nc1ccnc3ccccc13)CC2`, `CN1CCc2ccccc2Cc2[nH]c3ccccc3c2CC1` is higher in “activity change, negative = inhibition” value: -3.91% for the first, -1.06% for the second.

Compared with `N#C/C(=C\c1ccc(O)c(O)c1)C(=O)NCCc1ccccc1`, `N#C/C(=C\c1ccc(O)c(O)c1)C(=O)NCCCNC(=O)/C(C#N)=C/c1ccc(O)c(O)c1` is lower in “activity change, negative = inhibition” value: -1.58% for the first, -2.94% for the second.

First: CCCOC(=O)c1c(-c2ccccc2)nc(CC)c(C(=O)SCC)c1CCC
Second: CCCn1c(=O)c2[nH]c(-c3ccc(S(=O)(=O)O)cc3)nc2n(CCC)c1=O
The “activity change, negative = inhibition” value of the first is lower: -3.31% for the first, 1.29% for the second.

Compared with `Cc1cc(NC(=O)Nc2ccc3c(ccn3C)c2)sn1`, `O=C(Nc1ccccc1)c1cc([N+](=O)[O-])ccc1Cl` is higher in “activity change, negative = inhibition” value: -2.56% for the first, 1.16% for the second.

Compared with `O=c1[nH]c2cc(Cl)ccc2c(O)c1-c1ccc(Oc2ccccc2)cc1`, `OCc1ccc(-c2nn(Cc3ccccc3)c3ccccc23)o1` is lower in “activity change, negative = inhibition” value: 0.0827% for the first, -2.46% for the second.

First: C=C(C)[C@H]1CN[C@H](C(=O)O)[C@@H]1CC(=O)O
Second: CC(C)[C@H](NC(=O)OCc1ccccc1)C(=O)N[C@H](C=O)Cc1ccccc1
The “activity change, negative = inhibition” value of the first is higher: 0.37% for the first, -1.34% for the second.

Compared with `Fc1ccc(CN(C2=NCCN2)c2c(Cl)cccc2Cl)cc1`, `O=C1c2ccccc2-c2n[nH]c3cccc1c23` is higher in “activity change, negative = inhibition” value: -2.52% for the first, 0.882% for the second.

Going from `Cc1nc(N=Nc2cc(S(=O)(=O)O)c3cc([N+](=O)[O-])cc(S(=O)(=O)O)c3c2)c(COP(=O)(O)O)c(C=O)c1O` to `NS(=O)(=O)c1cccc2c1c([N+](=O)[O-])cc1nc(O)c(O)nc12`, the “activity change, negative = inhibition” value rises from -5.64% to -4.24%.

Going from `N=C(N)c1ccc(N)cc1` to `NC(=O)c1cccc(N)c1`, the “activity change, negative = inhibition” value falls from 0.422% to 0.373%.

Compared with `COc1ccc2c(c1OC)C(=O)OC2[C@H]1c2c(cc3c(c2OC)OCO3)CCN1C` (stereo not given in full), `c1ccc2c(c1)CC(N1CCN(c3cccc4c3OCCO4)CC1)C2` is lower in “activity change, negative = inhibition” value: 2.73% for the first, -4.53% for the second.

Compared with `O=c1cc(-c2ccc(O)cc2)oc2cc(O)cc(O)c12`, `C=CCn1c(=O)c2c(nc(-c3ccc(S(=O)(=O)O)cc3)n2C)n(C)c1=O` is higher in “activity change, negative = inhibition” value: -8.38% for the first, -4.47% for the second.

Compared with `NCCCCN=C(N)N`, `CCCCCCCCCCCCCCSCC(=O)O` is lower in “activity change, negative = inhibition” value: 1.41% for the first, 0.842% for the second.

Going from `Cc1ccc2c(c1)C(N1CCN(C)CC1)=Nc1cccnc1N2` to `CC(=O)N[C@@H](Cc1c[nH]c2ccccc12)C(=O)OCc1cc(C(F)(F)F)cc(C(F)(F)F)c1`, the “activity change, negative = inhibition” value falls from -1.26% to -4.36%.

First: C[N+]1(CCCCC[N+]2(C)CCCC2)CCCC1
Second: CCn1c(=O)[nH]c2cc(Cl)c(Cl)cc21
The “activity change, negative = inhibition” value of the first is higher: -1.44% for the first, -2.38% for the second.

First: Cn1ccnc1
Second: Brc1c(Br)c(Br)c2n[nH]nc2c1Br
The “activity change, negative = inhibition” value of the first is lower: -0.142% for the first, 1.73% for the second.
